± gives the standard deviation of the averaged measurements.
Legend:
Settings in all cases: concentration: 10 µM; 24 h
[1] = system: HCC1569; assay: cell number relative to DMSO (% of DMSO); higher = more cells (less growth inhibition / toxicity)
Procedure, shortened: (§1)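 Treatment: HCC1569 and TDF cells, 800 per well in 384-well plates with RPMI and 10% FBS, were given compounds at 10 µM for 24 h at 37 °C, in triplicate. Readout: after 3.7% formaldehyde fixation, cells were stained with a rabbit anti-H1.0 antibody, an AlexaFluor 647 secondary and DAPI. Reported values are H1.0 nuclear intensity or cell number as percent of the plate control, taken as the median of replicates, with positional smoothing for HCC1569.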

[2] = system: TDF; assay: as above
Procedure, shortened: as §1

[3] = system: TDF; assay: H1.0 immunofluorescence intensity relative to DMSO (% of DMSO); higher = stronger H1.0 induction, active = 120 or more
Procedure, shortened: as §1

[4] = system: HCC1569; assay: H1.0 immunofluorescence intensity relative to DMSO (% of DMSO); higher = stronger H1.0 induction, active = 140 or more
Procedure, shortened: as §1
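Throughout, for H1.0 immunofluorescence intensity relative to DMSO: TDF is a line of transformed human dermal fibroblasts of mesenchymal origin.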
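Throughout, for cell number relative to DMSO: TDF denotes transformed human dermal fibroblasts of mesenchymal origin.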

SMILES | cell number [1] | cell number [2] | H1.0 immunofluorescence intensity [3] | H1.0 immunofluorescence intensity [4]
CCCCCCCCCCCCCCCCCC(=O)NCC(COP(=O)([O-])OCC[N+](C)(C)C)OCC (racemic) [rac-2-Ethoxy-3-octadecanamido-1-propylphosphocholine] | 39 | 54.4 | 183 (active) | 153 (active)
Cc1cn(-c2cc(NC(=O)c3ccc(C)c(Nc4nccc(-c5cccnc5)n4)c3)cc(C(F)(F)F)c2)cn1 [Nilotinib] | 100 | 73.5 | 101 (inactive) | 94.2 (inactive)
CC(C)CC(NC(=O)C(O)C(N)Cc1ccccc1)C(=O)O.Cl (stereo not drawn) [Epibestatin hydrochloride] | 105 | 96.3 | 91.8 (inactive) | 100 (inactive)
CCCCCC=CCC=CC=CC=CC(O)C(O)CCCC(=O)O (stereo not drawn) | 99.8 | 100 | 99.2 (inactive) | 96.6 (inactive)
N#CC(=Cc1ccc(O)c(O)c1)C(=O)NCCCc1ccccc1 [Tyrphostin AG 555] | 79.8 | 90.7 | 88.6 (inactive) | 107 (inactive)
COC(=O)Nc1nc2ccc(Sc3ccccc3)cc2[nH]1 [Fenbendazole] | 64 | 95.7 | 99.2 (inactive) | 177 (active)
COc1cc2ncn(-c3cc(OCc4ccccc4S(C)(=O)=O)c(C#N)s3)c2cc1OC [IKK-3 Inhibitor IX] | 85.9 | 109 | 84.2 (inactive) | 127 (inactive)
NC(CO)(CO)CO.O=C(c1ccccc1)c1ccc2n1CCC2C(=O)O (stereo not drawn) [Ketorolac tris salt] | 101 | 111 | 94.5 (inactive) | 94.1 (inactive)
O=C(O)C=Cc1c[nH]c2ccccc12 [3-Beta-Indoleacrylic acid] | 97.9 | 101 | 94.8 (inactive) | 95.1 (inactive)
CC(=O)OCC1OC([S-])C(OC(C)=O)C(OC(C)=O)C1OC(C)=O.CCP(CC)CC.[Au+] (stereo not drawn) [Auranofin] | 38 | 15.4 | 155 (active) | 146 (active)
Cc1[nH]c(C=C2C(=O)Nc3ccc(S(=O)(=O)Cc4c(Cl)cccc4Cl)cc32)c(C)c1C(=O)N1CCCC1CN1CCCC1 (stereo not drawn) | 75.3 | 22.8 | 133 (active) | 204 (active)
C[C@@H]([C@@H](O)c1ccc(O)cc1)N1CCC(O)(c2ccccc2)CC1 | 102 | 91.1 | 94.7 (inactive) | 105 (inactive)
Cn1c(=O)c2c(ncn2C)n(C)c1=O [Caffeine] | 102 ± 2.6 | 102 ± 7.9 | 96.1 (inactive) | 91.3 (inactive)
COCCOC(=O)C1=C(C)NC(C)=C(C(=O)OCC=Cc2ccccc2)C1c1cccc([N+](=O)[O-])c1 (stereo not drawn) [Cilnidipine] | 104 | 108 | 90.2 (inactive) | 111 (inactive)
CN1C(=O)CCC1c1cccnc1 (single isomer, unassigned; (-)) [(-)-Cotinine] | 102 ± 1.1 | 112 ± 5.4 | 93.5 (inactive) | 93 (inactive)
C=C(C)C1CCC2(C(=O)O)CCC3(C)C(CCC4C5(C)CCC(O)C(C)(C)C5CCC43C)C12 (stereo not drawn) [Betulinic acid] | 101 | 108 | 96.3 (inactive) | 97 (inactive)
Cl.Oc1ccc(C2CNCCc3c2cc(O)c(O)c3Cl)cc1 (stereo not drawn) [Fenoldopam.HCl] | 97.6 | 97.8 | 97 (inactive) | 121 (inactive)
COc1cc2ccc(=O)oc2cc1O [Scopoletin] | 101 | 113 | 101 (inactive) | 88.9 (inactive)
Cc1ccc(C(=O)c2cc(O)c(O)c([N+](=O)[O-])c2)cc1 [Tolcapone] | 101 | 92.1 | 93.3 (inactive) | 112 (inactive)
CCN(CC)CCCCCCCCOC(=O)c1cc(OC)c(OC)c(OC)c1.Cl [TMB-8 hydrochloride] | 105 | 105 | 99.8 (inactive) | 84.2 (inactive)
O=C1c2c(O)ccc(O)c2C(=O)c2c(NCCNCCO)ccc(NCCNCCO)c21 [Mitoxantrone] | 53.2 ± 8.2 | 3.71 ± 2.7 | 2090 (active) | 120 (inactive)
CCCCCCCCC=CCCCCCCCC(=O)OCC(O)COP(=O)(O)O (stereo not drawn) [Lysophosphatidic acid] | 101 | 104 | 96.9 (inactive) | 105 (inactive)

Reference: the supplement of paper PMC7156485
